Inconclusive results are not listed. Where a call stands in place of a potency, no number is given. Active and inactive are the calls of the source. Calls come from the whole dose curve; as a rule, active = well fitted curve in the direction sought with a large enough effect in the repeat runs; inconclusive = weak or mixed curves; inactive = no such curve, though single readings can be large; an effect the other way counts as inactive or inconclusive.
What was measured:
[1] = target: Cytochrome P450 2D6 (Homo sapiens) (UniProt P10635); experiment: Cytochrome P450 Family 2 Subfamily D Member 6 (CYP2D6) small molecule antagonists: luciferase reporter qHTS assay (AID 1671196); note: nearly all actives have a fitted effect of over 50% in size
Method in brief: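 Test chemicals meet CYP2D6 plus proluciferin substrate (10 min, RT); NADPH regenerating solution then drives turnover for 1 h. Detection reagent halts the reaction; luminescence measured after 20 min.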

[2] = target: Cytochrome P450 2C9 (Homo sapiens) (UniProt P11712); experiment: Cytochrome P450 Family 2 Subfamily C Member 9 (CYP2C9) small molecule antagonists: luciferase reporter qHTS assay (AID 1671198); note: nearly all actives have a fitted effect of over 50% in size
Method in brief: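 P450-Glo proluciferin substrate with CYP2C9 enzyme; 10 min RT preincubation, then NADPH regeneration 1 h at 37C; luciferin detection reagent 20 min RT, luminescence in relative luminescence units.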

[3] = target: Cytochrome P450 1A2 (Homo sapiens) (UniProt P05177); experiment: Cytochrome P450 Family 1 Subfamily A Member 2 (CYP1A2) small molecule antagonists: luciferase reporter qHTS assay (AID 1671199); note: nearly all actives have a fitted effect of over 50% in size
Method in brief: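 Steps: enzyme-substrate mix dispensed; test compounds and furafylline control pinned in; 10 min room temperature; NADPH regeneration solution added, 1 h; reaction stopped with luciferin detection reagent; luminescence read after 20 min.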

[4] = target: Voltage-gated inwardly rectifying potassium channel KCNH2 (Homo sapiens) (UniProt Q12809); experiment: Human Ether-a-go-go-Related Gene (hERG) channel small molecule antagonists: fluorescence cell-based qHTS assay (AID 1671200); note: nearly all actives have a fitted effect of over 50% in size
Method in brief: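 First, 1000 cells per well are seeded and cultured overnight at 37 C. Next, FluxOR II dye is loaded for 1 h at room temperature, protected from light. After 10 more minutes, stimulus is added and fluorescence is read.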

[5] = target: Cytochrome P450 3A4 (Homo sapiens) (UniProt P08684); experiment: Cytochrome P450 Family 3 Subfamily A Member 4 (CYP3A4) small molecule antagonists: luciferase reporter qHTS assay (AID 1671201); note: nearly all actives have a fitted effect of over 50% in size
Method in brief: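 Enzyme and proluciferin substrate are mixed with test chemicals for 10 min, then NADPH regeneration system drives turnover for 1 h at room temperature. A detection reagent halts the reaction; luminescence after 20 min gives relative activity.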

[6] = target: Cytochrome P450 2C19 (Homo sapiens) (UniProt P33261); experiment: Cytochrome P450 Family 2 Subfamily C Member 19 (CYP2C19) small molecule antagonists: luciferase reporter qHTS assay (AID 1671197); note: nearly all actives have a fitted effect of over 65% in size
Method in brief: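 Light output is proportional to CYP2C19 activity: proluciferin substrate is converted to luciferin, then detected by a luciferin detection reagent that also stops the 1 h, 37C NADPH-driven reaction. Ketoconazole serves as positive control.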
Potency is the fitted concentration of half-maximal effect.

Cytochrome P450 3A4 (Homo sapiens), sequence (P08684 whole entry, looked up): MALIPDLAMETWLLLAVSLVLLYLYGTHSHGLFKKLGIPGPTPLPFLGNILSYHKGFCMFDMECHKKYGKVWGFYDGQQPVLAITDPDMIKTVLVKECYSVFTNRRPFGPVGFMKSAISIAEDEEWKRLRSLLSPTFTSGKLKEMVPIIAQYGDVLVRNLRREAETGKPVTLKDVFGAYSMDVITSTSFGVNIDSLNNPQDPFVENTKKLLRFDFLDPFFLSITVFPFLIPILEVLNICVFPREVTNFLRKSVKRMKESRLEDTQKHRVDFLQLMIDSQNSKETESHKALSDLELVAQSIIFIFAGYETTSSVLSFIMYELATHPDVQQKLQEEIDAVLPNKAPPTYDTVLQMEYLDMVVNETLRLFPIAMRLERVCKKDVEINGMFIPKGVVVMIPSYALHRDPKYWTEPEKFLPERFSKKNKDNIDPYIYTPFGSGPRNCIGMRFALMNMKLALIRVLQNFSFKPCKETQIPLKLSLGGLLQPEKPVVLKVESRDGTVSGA
Voltage-gated inwardly rectifying potassium channel KCNH2 (Homo sapiens), sequence (Q12809 whole entry, looked up): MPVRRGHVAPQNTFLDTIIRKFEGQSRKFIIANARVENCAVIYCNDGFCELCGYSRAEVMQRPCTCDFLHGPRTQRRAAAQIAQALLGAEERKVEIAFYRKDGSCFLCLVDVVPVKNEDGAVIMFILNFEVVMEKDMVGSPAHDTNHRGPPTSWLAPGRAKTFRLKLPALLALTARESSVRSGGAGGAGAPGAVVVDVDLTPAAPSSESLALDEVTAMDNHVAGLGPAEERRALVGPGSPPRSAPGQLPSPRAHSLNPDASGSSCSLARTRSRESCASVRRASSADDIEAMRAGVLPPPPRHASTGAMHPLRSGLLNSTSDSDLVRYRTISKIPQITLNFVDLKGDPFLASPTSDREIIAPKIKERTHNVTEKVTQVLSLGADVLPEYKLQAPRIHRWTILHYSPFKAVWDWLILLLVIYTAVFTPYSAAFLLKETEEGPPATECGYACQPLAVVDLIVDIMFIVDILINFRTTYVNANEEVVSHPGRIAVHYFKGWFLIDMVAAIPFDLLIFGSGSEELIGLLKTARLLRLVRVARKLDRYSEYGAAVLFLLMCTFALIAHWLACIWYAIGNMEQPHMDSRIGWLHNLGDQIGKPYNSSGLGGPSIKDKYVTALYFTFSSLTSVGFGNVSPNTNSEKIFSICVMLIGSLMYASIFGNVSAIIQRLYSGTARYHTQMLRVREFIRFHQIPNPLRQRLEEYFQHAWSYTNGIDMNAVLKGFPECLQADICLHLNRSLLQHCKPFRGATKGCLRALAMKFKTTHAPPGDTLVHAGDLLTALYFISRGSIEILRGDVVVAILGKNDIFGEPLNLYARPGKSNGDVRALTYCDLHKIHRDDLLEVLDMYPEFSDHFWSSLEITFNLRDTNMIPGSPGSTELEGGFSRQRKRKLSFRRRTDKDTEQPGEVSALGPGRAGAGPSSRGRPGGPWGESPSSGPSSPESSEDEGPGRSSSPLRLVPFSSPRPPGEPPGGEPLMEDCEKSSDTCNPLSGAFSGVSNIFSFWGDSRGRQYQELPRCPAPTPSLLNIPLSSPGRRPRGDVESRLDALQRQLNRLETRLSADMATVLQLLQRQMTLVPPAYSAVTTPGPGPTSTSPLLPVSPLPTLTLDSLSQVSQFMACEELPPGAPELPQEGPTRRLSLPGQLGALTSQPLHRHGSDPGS
Cytochrome P450 2C9 (Homo sapiens), sequence (P11712 whole entry, looked up): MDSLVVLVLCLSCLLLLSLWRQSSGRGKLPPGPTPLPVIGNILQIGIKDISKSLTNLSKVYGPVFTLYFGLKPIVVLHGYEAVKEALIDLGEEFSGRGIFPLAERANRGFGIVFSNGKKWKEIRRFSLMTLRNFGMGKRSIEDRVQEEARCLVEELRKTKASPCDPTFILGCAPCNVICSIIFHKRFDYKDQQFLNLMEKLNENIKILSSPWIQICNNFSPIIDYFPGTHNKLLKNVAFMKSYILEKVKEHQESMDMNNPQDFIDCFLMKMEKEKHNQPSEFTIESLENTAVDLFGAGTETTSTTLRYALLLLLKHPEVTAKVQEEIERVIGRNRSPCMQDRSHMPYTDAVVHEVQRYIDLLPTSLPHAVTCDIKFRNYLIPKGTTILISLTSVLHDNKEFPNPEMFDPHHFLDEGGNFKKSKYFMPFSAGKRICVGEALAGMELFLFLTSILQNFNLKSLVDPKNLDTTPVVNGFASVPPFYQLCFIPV
Cytochrome P450 2D6 (Homo sapiens), sequence (P10635 whole entry, looked up): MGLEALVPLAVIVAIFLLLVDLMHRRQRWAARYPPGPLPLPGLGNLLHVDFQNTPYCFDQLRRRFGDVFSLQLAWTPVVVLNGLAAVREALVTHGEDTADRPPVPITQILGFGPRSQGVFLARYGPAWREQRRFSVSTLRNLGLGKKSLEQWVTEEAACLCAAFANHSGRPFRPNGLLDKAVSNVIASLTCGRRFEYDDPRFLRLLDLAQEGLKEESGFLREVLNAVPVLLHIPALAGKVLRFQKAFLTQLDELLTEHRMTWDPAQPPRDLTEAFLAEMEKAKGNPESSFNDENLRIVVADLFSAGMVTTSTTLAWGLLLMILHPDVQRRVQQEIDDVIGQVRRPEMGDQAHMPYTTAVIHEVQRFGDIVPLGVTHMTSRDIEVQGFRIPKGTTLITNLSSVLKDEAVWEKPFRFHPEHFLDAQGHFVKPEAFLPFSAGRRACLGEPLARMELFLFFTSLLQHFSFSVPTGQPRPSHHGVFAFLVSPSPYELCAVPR
Cytochrome P450 1A2 (Homo sapiens), sequence (P05177 whole entry, looked up): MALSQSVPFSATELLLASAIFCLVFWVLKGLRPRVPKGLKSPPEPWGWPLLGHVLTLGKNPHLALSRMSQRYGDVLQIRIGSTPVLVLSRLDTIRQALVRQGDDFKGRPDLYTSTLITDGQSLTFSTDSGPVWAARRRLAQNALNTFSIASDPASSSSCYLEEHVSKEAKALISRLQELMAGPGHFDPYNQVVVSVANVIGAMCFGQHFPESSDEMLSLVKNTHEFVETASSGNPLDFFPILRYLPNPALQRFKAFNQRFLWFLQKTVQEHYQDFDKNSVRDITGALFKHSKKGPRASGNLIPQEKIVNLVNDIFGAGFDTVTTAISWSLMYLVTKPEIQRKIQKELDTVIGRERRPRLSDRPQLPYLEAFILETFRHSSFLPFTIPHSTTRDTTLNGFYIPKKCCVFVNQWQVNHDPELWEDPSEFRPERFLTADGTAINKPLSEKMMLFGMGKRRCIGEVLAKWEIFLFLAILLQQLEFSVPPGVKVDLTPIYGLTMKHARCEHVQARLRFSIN
Cytochrome P450 2C19 (Homo sapiens), sequence (P33261 whole entry, looked up): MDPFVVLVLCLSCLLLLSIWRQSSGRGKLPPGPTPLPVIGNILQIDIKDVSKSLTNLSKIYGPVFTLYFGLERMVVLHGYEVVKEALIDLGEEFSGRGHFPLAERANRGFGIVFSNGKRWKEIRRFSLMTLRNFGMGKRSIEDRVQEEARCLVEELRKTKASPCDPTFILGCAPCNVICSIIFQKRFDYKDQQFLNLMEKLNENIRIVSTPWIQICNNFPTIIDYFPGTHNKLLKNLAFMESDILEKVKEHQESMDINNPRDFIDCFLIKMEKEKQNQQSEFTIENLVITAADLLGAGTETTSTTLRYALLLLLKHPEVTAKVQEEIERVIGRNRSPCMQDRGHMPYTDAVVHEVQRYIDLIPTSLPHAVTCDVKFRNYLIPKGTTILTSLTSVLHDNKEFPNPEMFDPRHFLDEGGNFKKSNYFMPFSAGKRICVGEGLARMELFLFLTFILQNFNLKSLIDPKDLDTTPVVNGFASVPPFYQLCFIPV

| Compound | Potency [1] | Potency [2] | Potency [3] | Potency [4] | Potency [5] | Potency [6] |
| --- | --- | --- | --- | --- | --- | --- |
| CC=C(Cl)Cl | inactive | inactive | inactive | inactive | inactive | – |
| CC(CCC(=O)O)C(=O)O (stereo unspecified) | 63.4 µM (active) | inactive | – | inactive | inactive | – |
| CCN(CC)CCNC(=O)COc1ccc(OC)cc1 | 13.8 µM (active) | inactive | inactive | inactive | inactive | – |
| COc1cc(N)c(Cl)cc1C(=O)NC1CCN(CCCOc2ccc(F)cc2)CC1OC (stereo unspecified) | – | inactive | inactive | – | – | 15.5 µM (active) |
| CCC=CC#N | inactive | inactive | – | inactive | inactive | – |
| CCCCOc1ccc(OCCCN2CCOCC2)cc1 | 27.5 µM (active) | – | inactive | – | inactive | – |
| O=C1Cc2ccccc2N1c1c(Cl)cccc1Cl | – | 35.6 µM (active) | inactive | 19.5 µM (active) | 17.8 µM (active) | 11.2 µM (active) |
| CCOc1ccccc1O[C@H](c1ccccc1)[C@H]1CNCCO1 | – | inactive | inactive | inactive | – | inactive |
| CCOc1ccc(Cc2nccc3cc(OCC)c(OCC)cc23)cc1OCC | – | 4.9 µM (active) | inactive | – | – | 7.76 µM (active) |
| O=C1CCCCCCCCCCOCCCCO1 | inactive | – | 35.6 µM (active) | – | 39.9 µM (active) | – |
| NNC(=O)CP(=O)(c1ccccc1)c1ccccc1 | inactive | – | inactive | inactive | – | – |
| CN1C(=O)N(c2ccccc2Br)Cc2cnc(Nc3ccc4c(c3)OCC(CO)O4)nc21 (stereo unspecified) | – | 11.2 µM (active) | 28.3 µM (active) | 43.6 µM (active) | inactive | 7.1 µM (active) |
| CCC1(CO)COCOC1 | inactive | inactive | – | inactive | inactive | – |
| Cc1ccc2c(Br)cc(Br)c(O)c2n1 | inactive | – | – | inactive | inactive | – |
| CN(C(=O)CN(CCO)CC(=O)N(C)C(C)(C)Cc1ccccc1)C(C)(C)Cc1ccccc1 | 4.36 µM (active) | 30.9 µM (active) | inactive | inactive | – | – |
| Nc1ncnc2c1ncn2[C@H]1CC[C@@H](CO)O1 | inactive | inactive | – | inactive | inactive | – |
| CCC(C)COC(C)=O (stereo unspecified) | inactive | inactive | inactive | inactive | inactive | – |
| Cc1ccc(Cl)c(Nc2ccccc2C(=O)O)c1Cl | inactive | 17.4 µM (active) | inactive | inactive | inactive | – |
| CCCCCC[C@@H](O)C/C=C\CCCCCCCC(=O)O | inactive | – | inactive | inactive | inactive | – |
| COc1ccccc1N1CCN(CC(O)COc2cccc3ccccc23)CC1 (stereo unspecified) | 1.55 µM (active) | – | – | 1.9 µM (active) | inactive | – |

| Compound | Potency [1] | Potency [2] | Potency [3] | Potency [4] | Potency [5] | Potency [6] |
| --- | --- | --- | --- | --- | --- | --- |
| Cc1ccccc1S | 28.5 µM (active) | 45.2 µM (active) | – | inactive | inactive | – |
| CNC(=O)c1cnn(-c2nc(N)c3ncn([C@@H]4O[C@H](CO)[C@@H](O)[C@H]4O)c3n2)c1 | – | inactive | inactive | inactive | inactive | inactive |
| CC(=O)Nc1ccc(C)cc1C | inactive | inactive | – | inactive | inactive | – |
| CCOC(C)=O | inactive | inactive | – | inactive | inactive | – |
| O=C1Cc2cc(Cl)ccc2N1 | inactive | 17.4 µM (active) | 11 µM (active) | inactive | inactive | – |
| CO/N=C(/C(=O)N[C@@H]1C(=O)N2C(C(=O)O)=C(COC(N)=O)CS[C@H]12)c1ccco1 | inactive | – | inactive | inactive | – | – |
| CCCCCCCCCCC(=O)O | inactive | – | inactive | inactive | inactive | – |
| C=C(C)C(=O)OCCCCCCCCCCCCC | inactive | inactive | inactive | inactive | 55.7 µM (active) | – |
| CC(=O)OCC[N+](C)(C)C | inactive | inactive | 24.5 µM (active) | inactive | inactive | – |
| CC(C)COCC(CN(Cc1ccccc1)c1ccccc1)N1CCCC1 (stereo unspecified) | 0.0692 µM (active) | – | inactive | – | – | – |
| FC(F)(F)c1ccccc1Cl | 46 µM (active) | inactive | inactive | inactive | inactive | – |
| O=C=Nc1cccc(C(F)(F)F)c1 | inactive | inactive | inactive | inactive | inactive | – |
| c1csc(SSc2cccs2)c1 | – | 5.03 µM (active) | 31.7 µM (active) | inactive | inactive | 5.03 µM (active) |
| C/C=C(/C(=C/C)c1ccc(O)cc1)c1ccc(O)cc1 | inactive | 17.4 µM (active) | inactive | inactive | – | – |
| CC(=O)c1ccc([N+](=O)[O-])cc1 | – | inactive | 40 µM (active) | inactive | inactive | 63.4 µM (active) |
| CCn1cc(C(=O)O)c(=O)c2cc(F)c(N3CCNCC3)cc21 | inactive | inactive | inactive | inactive | inactive | – |
| O=c1[nH]ncc2ccccc12 | inactive | inactive | inactive | inactive | inactive | – |
| C=CC(=O)OCC1CC2CC1C1CCC(COC(=O)C=C)C21 (stereo unspecified) | – | 17.8 µM (active) | – | – | – | 5.03 µM (active) |
| CCCCCCNC(=O)n1cc(F)c(=O)[nH]c1=O | – | 15.5 µM (active) | inactive | inactive | inactive | 34.7 µM (active) |
